{"source": "PubChem BioAssay (NCATS)", "key": {"Furin (Homo sapiens)": {"molecular_target": "Furin (Homo sapiens) (UniProt P09958)", "sequence (P09958 whole entry, looked up)": "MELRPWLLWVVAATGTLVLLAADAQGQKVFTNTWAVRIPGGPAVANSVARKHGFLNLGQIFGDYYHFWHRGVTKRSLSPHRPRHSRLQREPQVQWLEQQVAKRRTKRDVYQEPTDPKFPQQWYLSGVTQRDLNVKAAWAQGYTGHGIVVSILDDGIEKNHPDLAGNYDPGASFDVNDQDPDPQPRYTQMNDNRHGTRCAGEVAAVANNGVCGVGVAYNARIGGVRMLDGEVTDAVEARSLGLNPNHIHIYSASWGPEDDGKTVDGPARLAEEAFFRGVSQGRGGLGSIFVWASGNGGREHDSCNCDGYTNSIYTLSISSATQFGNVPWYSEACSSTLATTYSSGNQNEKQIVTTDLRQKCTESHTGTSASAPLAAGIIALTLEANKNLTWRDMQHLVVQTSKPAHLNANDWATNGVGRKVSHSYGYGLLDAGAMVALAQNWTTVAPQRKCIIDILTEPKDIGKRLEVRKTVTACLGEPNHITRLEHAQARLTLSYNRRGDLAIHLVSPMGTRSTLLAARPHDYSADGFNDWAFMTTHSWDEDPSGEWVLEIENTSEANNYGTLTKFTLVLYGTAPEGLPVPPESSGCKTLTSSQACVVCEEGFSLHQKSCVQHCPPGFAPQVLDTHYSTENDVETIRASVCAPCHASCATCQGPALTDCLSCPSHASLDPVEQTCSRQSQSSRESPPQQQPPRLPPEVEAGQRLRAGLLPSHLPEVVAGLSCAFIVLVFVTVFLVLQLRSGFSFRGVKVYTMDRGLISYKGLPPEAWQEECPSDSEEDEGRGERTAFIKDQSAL", "assay": "Furin counterscreen qHTS for Zika virus inhibitors (AID 1347149); note: nearly all actives have a fitted effect of over 70% in size; note: potency is the fitted concentration of half-maximal effect; for activity change, negative = inhibition: top concentration of the series differs between compounds", "method_in_brief": "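Counterscreen measures cleavage of 2 microM BOC-RVRR-AMC, below its ~15 microM Km, by 5 nM full-length human furin at pH 7.0 after a 15-min compound preincubation. Inhibition derives from the 15-min fluorescence increase at 37C.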"}, "[1]": {"assay": "Confirmatory screen GU Rhodamine qHTS for Zika virus inhibitors qHTS (AID 1347157); note: nearly all actives have a fitted effect of over 70% in size; note: potency is the fitted concentration of half-maximal effect", "method_in_brief": "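A qHTS format was used, with compound concentrations ranging up to 114 microM. Each compound was preincubated with 25 nM NS2B-NS3 protease, and the substrate was then added at 1.5 microM. Curves were fitted with a 4-parameter Hill model.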"}, "[2]": {"assay": "ZIKV-mCherry secondary qHTS for Zika virus inhibitors (AID 1347158); note: top concentration of the series differs between compounds", "method_in_brief": "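This orthogonal imaging screen measured ZIKV-mCherry infection of Vero cells exposed to compound, MOI 1, 48-72 h. Percent infection came from segmented nuclei scored mCherry-positive above 3 SD of negative controls.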"}, "[3]": {"assay": "Confirmatory screen NINDS Rhodamine qHTS for Zika virus inhibitors (AID 1347161); note: nearly all actives have a fitted effect of over 60% in size; note: potency is the fitted concentration of half-maximal effect;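 for activity change, negative = inhibition: purified Zika NS2B-NS3 protease with linked NS2B cofactor domain and Rhodamine110 peptide substrate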", "method_in_brief": "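qHTS dose-response: 25 nM linked protease, pH 8.0 Tris/Tween buffer, cpd titration, 15 min RT preinc, 1.5 microM Rhod110 peptide, 15 min reaction (~15% conversion), Ex480/Em540; 4-parameter Hill fit.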"}, "[4]": {"tested_on": "Zika virus NS2B-NS3 protease (linked construct)", "assay": "384 well plate NINDS Rhodamine confirmatory qHTS for Zika virus inhibitors (AID 1347164); note: nearly all actives have a fitted effect of over 65% in size; note: potency is the fitted concentration of half-maximal effect; for activity change, negative = inhibition: top concentration of the series differs between compounds", "method_in_brief": "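Linked NS2B-NS3 protease (final 5, 30 or 60 nM) preincubated ~15 minutes with compounds, then 10 microM Ac-LKRR-Rhodamine 110 added. Fluorescence (485/538 nm) read after 25 minutes at room temperature, normalized to no-enzyme and no-inhibitor controls.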"}, "[5]": {"assay": "Tertiary RLuc qRT-PCR qHTS assay for Zika virus inhibitors (AID 1347169); note: top concentration of the series differs between compounds; nearly all actives have a fitted effect of over 55% in size", "method_in_brief": "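Vero cells (1,000/well) infected with recombinant ZIKV-RLuc (Cambodian) at MOI 1-2 after compound addition, 48-72 hrs at 37 degrees C. Live-cell Renilla luciferase substrate added; luminescence read after 1-1.5 hrs.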"}, "[6]": {"tested_on": "Zika virus NS2B-NS3 protease (linked)", "assay": "384 well plate NINDS AMC confirmatory qHTS for Zika virus inhibitors (AID 1347163); note: potency is the fitted concentration of half-maximal effect; nearly all actives have a fitted effect of over 50% in size", "method_in_brief": "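Enzyme (5, 30 or 60 nM final) first met test compounds for ~15 min. The AMC-tagged peptide Ac-VKTGKR-AMC followed at 30 microM. Fluorescence was then recorded at 25 min and scaled against no-enzyme and no-inhibitor wells.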"}, "[7]": {"molecular_target": "Cytochrome P450 3A4 (Homo sapiens) (UniProt P08684)", "sequence (P08684 whole entry, looked up)": "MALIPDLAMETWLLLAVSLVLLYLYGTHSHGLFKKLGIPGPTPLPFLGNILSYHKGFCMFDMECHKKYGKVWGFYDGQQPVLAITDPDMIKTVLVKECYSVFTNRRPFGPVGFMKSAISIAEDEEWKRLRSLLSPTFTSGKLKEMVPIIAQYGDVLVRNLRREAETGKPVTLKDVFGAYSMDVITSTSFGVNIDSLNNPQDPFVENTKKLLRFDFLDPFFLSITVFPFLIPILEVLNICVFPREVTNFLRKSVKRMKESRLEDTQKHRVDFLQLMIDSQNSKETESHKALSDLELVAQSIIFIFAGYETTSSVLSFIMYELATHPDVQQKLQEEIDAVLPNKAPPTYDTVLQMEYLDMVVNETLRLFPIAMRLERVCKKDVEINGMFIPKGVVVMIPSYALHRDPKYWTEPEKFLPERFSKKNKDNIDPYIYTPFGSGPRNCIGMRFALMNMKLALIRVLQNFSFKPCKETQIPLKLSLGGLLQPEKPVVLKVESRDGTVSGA", "assay": "qHTS Assay for Activators of Cytochrome P450 3A4 (AID 885); note: nearly all actives have a fitted effect of over 65% in size", "method_in_brief": "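CYP3A4 activity: Luciferin-PPXE O-dealkylation, 25uM substrate, 200mM KPO4, RT throughout. Read-out is luciferase luminescence; higher values reflect activation.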"}, "[8]": {"assay": "Confirmation and Secondary Assay for Modulators of Hemoglobin Beta Chain Splicing at IVS2 654 locus (AID 910);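 note: HeLa cells stably carrying EGFP split by mutant beta-globin IVS2-654 intron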", "method_in_brief": "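Readout: per-well total peak green fluorescence (488 nm ex, 500–520 nm em) from objects 5–250 µm, reflecting correct splicing of an EGFP-654 reporter. Compounds were applied for 2 days at 37 °C to overnight-plated HeLa EGFP-654 cells; controls were DMSO and 500 nM IVS2-654 PNA.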"}, "[9]": {"assay": "Confirmation and Secondary Assay for Modulators of Hemoglobin Beta Chain Splicing at IVS2 705 locus (AID 930);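 note: HeLa cells stably expressing the EGFP-705 splicing reporter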", "method_in_brief": "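Stable HeLa line with EGFP disrupted by mutant beta-globin intron 2 (705). Overnight attachment, then 2 days of compound at 37C, 5% CO2. Signal: peak GFP intensity summed over objects 5-250 µm.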"}, "[10]": {"assay": "qHTS Assay for Lipid Storage Modulators (AID 1519; calls by dose curve)", "settings": "Drosophila S3 cells, BODIPY lipid droplet/cell ratio, laser cytometry, cells loaded with oleic acid", "method_in_brief": "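Cells seeded at 5,000 per well were treated with compounds over a concentration series and loaded with oleic acid (400 uM, as added). Lipid droplet fluorescence (488 nm excitation, 500-530 nm channel) was read by laser-scanning cytometry and normalized to 20 uM Triacsin C.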"}, "[11]": {"molecular_target": "Cytochrome P450 3A4 (Homo sapiens) (UniProt P08684)", "assay": "qHTS Assay for Inhibitors and Substrates of Cytochrome P450 3A4 (AID 884); note: potency is the fitted concentration of half-maximal effect; nearly all actives have a fitted effect of over 50% in size", "method_in_brief": "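Luminescent readout of luciferin produced by CYP3A4 (20 nM) dealkylation of Luciferin-PPXE, 25 uM (its KM). NADPH-driven reaction ran 60 min at RT after 10 min compound preincubation; data scaled to 57 uM ketoconazole as 100% inhibition.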"}, "[12]": {"molecular_target": "Ubiquitin carboxyl-terminal hydrolase 1 (Homo sapiens) (UniProt O94782)", "sequence (O94782 whole entry, looked up)": "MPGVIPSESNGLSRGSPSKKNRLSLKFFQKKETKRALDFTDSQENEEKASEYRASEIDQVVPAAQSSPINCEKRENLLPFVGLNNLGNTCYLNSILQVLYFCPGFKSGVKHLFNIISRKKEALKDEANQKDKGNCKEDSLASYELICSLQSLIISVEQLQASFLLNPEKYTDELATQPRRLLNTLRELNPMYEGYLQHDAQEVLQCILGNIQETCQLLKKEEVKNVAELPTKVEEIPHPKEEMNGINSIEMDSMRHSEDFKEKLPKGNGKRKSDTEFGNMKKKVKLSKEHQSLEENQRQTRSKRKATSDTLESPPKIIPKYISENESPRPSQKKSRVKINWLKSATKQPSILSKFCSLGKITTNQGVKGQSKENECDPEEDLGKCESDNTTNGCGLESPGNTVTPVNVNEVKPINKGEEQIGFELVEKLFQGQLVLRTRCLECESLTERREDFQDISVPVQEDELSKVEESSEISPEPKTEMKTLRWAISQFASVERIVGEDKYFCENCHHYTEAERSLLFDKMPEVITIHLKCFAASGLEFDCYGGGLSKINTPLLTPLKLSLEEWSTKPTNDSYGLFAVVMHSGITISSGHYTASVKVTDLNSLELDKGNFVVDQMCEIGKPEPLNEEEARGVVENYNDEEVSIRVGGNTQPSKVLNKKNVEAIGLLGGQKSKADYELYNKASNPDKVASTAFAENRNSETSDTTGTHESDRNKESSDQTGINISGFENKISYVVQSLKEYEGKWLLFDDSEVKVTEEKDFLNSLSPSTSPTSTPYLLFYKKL", "assay": "Inhibitors of USP1/UAF1: Pilot qHTS (AID 504865); note: potency is the fitted concentration of half-maximal effect; nearly all actives have a fitted effect of over 35% in size", "method_in_brief": "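USP1/UAF1 complex at 1 nM preincubated 15 min at room temperature with compound, then Ub-Rho substrate added at 150 nM final. Fluorescence (480/540 nm) read kinetically in 50 mM HEPES pH 7.8, 0.5 mM EDTA, 1 mM TCEP, 0.1 mg/ml BSA, 0.01% Tween-20.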"}}, "note": "Records with an inconclusive call do not appear. Where a call stands in place of a potency, no number is given. The source made the active and inactive calls. Unless noted, calls come from the whole dose curve; as a rule, active = well fitted curve in the direction sought with a large enough effect; inconclusive = small, poorly fitted or top-dose-only effect, or another doubt; inactive = no such curve, though single readings can be large; an effect the other way counts as inactive or inconclusive.", "data": [{"smiles": "O=C(Nc1cccc(C(=O)OCc2cc(=O)n3nc(C4CC4)sc3n2)c1)c1cccc(F)c1", "values": [{"measurement": "Potency", "setting": "Furin (Homo sapiens)", "result": "41.8 µM (active)"}, {"measurement": "Potency", "setting": "[1]", "result": "50.1 µM (active)"}, {"measurement": "Potency", "setting": "[2]", "result": "inactive"}, {"measurement": "Potency", "setting": "[3]", "result": "25.1 µM (active)"}, {"measurement": "Potency", "setting": "[4]", "result": "17.8 µM (active)"}, {"measurement": "Potency", "setting": "[5]", "result": "inactive"}]}, {"smiles": "CCOC(=O)c1c(-c2ccccc2)oc2ccc(NS(=O)(=O)c3ccc(C(C)C)cc3)cc12", "values": [{"measurement": "Potency", "setting": "Furin (Homo sapiens)", "result": "46.9 µM (active)"}, {"measurement": "Potency", "setting": "[1]", "result": "inactive"}]}, {"smiles": "COC(=O)c1ccc([C@H]2Nc3ccc(S(=O)(=O)Nc4ccc(C)cc4)cc3[C@H]3C=CC[C@H]32)cc1", "values": [{"measurement": "Potency", "setting": "Furin (Homo sapiens)", "result": "inactive"}, {"measurement": "Potency", "setting": "[1]", "result": "25.1 µM (active)"}, {"measurement": "Potency", "setting": "[2]", "result": "inactive"}, {"measurement": "Potency", "setting": "[4]", "result": "100 µM (active)"}, {"measurement": "Potency", "setting": "[5]", "result": "inactive"}]}, {"smiles": "Cc1ccc(NC(=O)c2ccc3c(O)c(S(=O)(=O)c4ccc(Cl)cc4)c(=O)[nH]c3c2)cc1", "values": [{"measurement": "Potency", "setting": "Furin (Homo sapiens)", "result": "inactive"}, {"measurement": "Potency", "setting": "[1]", "result": "22.4 µM (active)"}, {"measurement": "Potency", "setting": "[2]", "result": "inactive"}, {"measurement": "Potency", "setting": "[3]", "result": "6.31 µM (active)"}, {"measurement": "Potency", "setting": "[6]", "result": "251 µM (active)"}, {"measurement": "Potency", "setting": "[4]", "result": "35.5 µM (active)"}, {"measurement": "Potency", "setting": "[5]", "result": "inactive"}]}, {"smiles": "O=C(O[C@@H]1Cc2c(O)cc(O)cc2OC1c1ccc(O)c(O)c1)c1cc(O)c(O)c(O)c1", "note": "(some centres undefined)", "values": [{"measurement": "Potency", "setting": "[7]", "result": "inactive"}, {"measurement": "outcome", "setting": "[8]", "result": "inactive"}, {"measurement": "outcome", "setting": "[9]", "result": "inactive"}, {"measurement": "activity change, negative = inhibition", "setting": "[10]; at 57.5 µM (top of the series)", "result": "6.43% (inactive)"}, {"measurement": "max response", "setting": "[10]; measured here: cell count channel max response", "result": -10, "unit": "%"}, {"measurement": "max response", "setting": "[10]; measured here: lipid channel max response", "result": -4.33, "unit": "%"}, {"measurement": "Potency", "setting": "Furin (Homo sapiens)", "result": "inactive"}, {"measurement": "Potency", "setting": "[1]", "result": "35.5 µM (active)"}, {"measurement": "Potency", "setting": "[2]", "result": "inactive"}, {"measurement": "Potency", "setting": "[3]", "result": "14.1 µM (active)"}, {"measurement": "Potency", "setting": "[6]", "result": "25.1 µM (active)"}, {"measurement": "Potency", "setting": "[4]", "result": "0.708 µM (active)"}, {"measurement": "Potency", "setting": "[5]", "result": "inactive"}]}, {"smiles": "Cc1csc2nc(COC(=O)c3ccc(NC(=O)c4ccccc4Br)cc3)cc(=O)n12", "values": [{"measurement": "Potency", "setting": "Furin (Homo sapiens)", "result": "59.1 µM (active)"}, {"measurement": "Potency", "setting": "[1]", "result": "inactive"}, {"measurement": "Potency", "setting": "[3]", "result": "inactive"}]}, {"smiles": "O=C(COc1ccccc1F)Nc1ccccc1C(=O)OCc1cc(=O)n2nc(C3CC3)sc2n1", "values": [{"measurement": "Potency", "setting": "Furin (Homo sapiens)", "result": "inactive"}, {"measurement": "Potency", "setting": "[1]", "result": "inactive"}]}, {"smiles": "O=c1cc(-c2cc(O)c(O)c(O)c2)oc2cc(O)cc(O)c12", "values": [{"measurement": "Potency", "setting": "[11]", "result": "20 µM (active)"}, {"measurement": "Potency", "setting": "[7]", "result": "inactive"}, {"measurement": "outcome", "setting": "[8]", "result": "inactive"}, {"measurement": "Potency", "setting": "[12]", "result": "35.5 µM (active)"}, {"measurement": "Potency", "setting": "Furin (Homo sapiens)", "result": "inactive"}, {"measurement": "Potency", "setting": "[1]", "result": "44.7 µM (active)"}, {"measurement": "Potency", "setting": "[2]", "result": "inactive"}, {"measurement": "Potency", "setting": "[3]", "result": "31.6 µM (active)"}, {"measurement": "Potency", "setting": "[6]", "result": "63.1 µM (active)"}, {"measurement": "Potency", "setting": "[4]", "result": "inactive"}, {"measurement": "Potency", "setting": "[5]", "result": "inactive"}]}]}
